Screening results as filed in PubChem.
TIM10 inh: growth inhibitors of TIM10 yeast strain | AID 463195 | S. cerevisiae TIM10 strain growth, BacTiter-Glo luminescence, 24 h | 330,000 tested, 1.4% active | inhibition, % at 10 µM;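 active = inhibition of 40% or more at the single tested concentration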;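 note: wild-type TIM10 isogenic control strain grown at permissive 25 °C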
tim23-1 inh: growth inhibitors of tim23-1 mutant yeast. S. cerevisiae tim23-1 growth, BacTiter-Glo luminescence, 24 h. inhibition, % at 20 µM. 330,000 tested, 1.3% active;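 active = growth inhibition of the mutant yeast at or above 50%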;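 note: temperature-sensitive mutant grown at 25 °C; plate controls were DMSO-treated mutant yeast for no effect and medium wells lacking yeast for full effect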
tim10-1 inh: tim10-1 yeast growth inhibition | 330,000 tested, 2.2% active | S. cerevisiae tim10-1 ts strain growth, BacTiter-Glo, 24 h | inhibition, % at 20 µM;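 active = inhibition of at least 40%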;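 note: mutant grown at 25 °C; 0% = DMSO wells with yeast and 100% = wells holding no yeast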
PfHsp90 yeast 2: reduces growth (ATP signal) of yeast expressing P. falciparum Hsp90; S. cerevisiae expressing PfHsp90, BacTiter-Glo ATP, 48 h; yeast lacking PDR1 and PDR3 efflux regulators; inhibition, % at 9.4 µM; 310,000 tested, 0.32% active; AID 504621;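 active = every replicate shows inhibition above about 80%, whatever the replicate mean, limit read from the data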;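 note: 0% = DMSO neutral controls and 100% = 20 µM radicicol positive controls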
V-ATPase pH: yeast V-ATPase proton transport regulation by pHLuorin; 350,000 tested, 0.37% active; S. cerevisiae, pHLuorin cytosolic pH fluorescence; response, % at 10 µM; in the data active = response mostly above about 7.3%, no sharp cut-off; inactive = mostly below about 5.4%; note: actives read high
tim10-1 confirm: confirmation of tim10-1 mutant yeast growth inhibitors; S. cerevisiae tim10-1 ts strain growth, BacTiter-Glo, 24 h; shares compounds with tim10-1 inh; 7,400 tested, 56% active; AID 463213; inhibition, % at 20 µM;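 active = inhibition of yeast growth at or above a set limit in either of two repeat tests at 20 µM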;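 note: tim10-1 mutant grown at permissive 25 °C to find synthetic lethal compounds; 0% = DMSO yeast wells and 100% = medium wells without yeast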
TIM10 conf: confirmation of TIM10 yeast growth inhibitors; shares compounds with TIM10 inh; 4,600 tested, 63% active; inhibition, % at 10 µM; AID 463215; S. cerevisiae tim10 strain growth, BacTiter-Glo luminescence, 24 h;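 active = inhibition of yeast growth at or above a set limit in either of two replicates at 10 µM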;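 note: this counterscreen used the strain with wild-type TIM10; 0% = yeast with DMSO and 100% = medium wells lacking yeast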
tim23-1 confirm: tim23-1 yeast growth inhibition, confirmed | shares compounds with tim23-1 inh | S. cerevisiae tim23-1 growth, BacTiter-Glo luminescence, 24 h | inhibition, % at 20 µM | 4,400 tested, 83% active;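 active = inhibition above about 39% in either of two replicate wells at 20 µM, limit read from the data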;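 note: temperature-sensitive tim23-1 mutant grown at 25 °C; 0% = DMSO wells with yeast and 100% = medium wells without yeast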
Numbers without * were called inactive; · = no result given. A selection: hits, their analogues and other compounds. The true share with any hit is near 3.7%.

SMILES	TIM10 inh	tim23-1 inh	tim10-1 inh	PfHsp90 yeast 2	V-ATPase pH	tim10-1 confirm	tim23-1 confirm	others
COc1ccc(/C(C)=N/NC(=S)NCc2ccco2)cc1	33.3	50.8*	40.6*	-29.0	-5.2	47.9*	54.3*
O=C(c1cc(COc2ccc(F)cc2Cl)on1)N1CCCCCCC1	14.2	50.7*	41.0*	4.9	-1.2	15.7	42.0*
Cc1nnc(N2C(=O)c3cccc4c([N+](=O)[O-])ccc(c34)C2=O)s1	36.0	66.5*	84.7*	11.4	-27.1	64.3*	68.0*
N/C(=N\OC(=O)Nc1ccccc1)c1cccc(C(F)(F)F)c1	14.2	63.7*	53.6*	-4.6	1.5	41.1*	49.1*
Cc1ccc(C(=O)N/N=C\c2ccc([N+](=O)[O-])s2)cn1	40.1*	55.9*	49.3*	-16.9	-1.6	41.5*	58.5*	TIM10 conf=-32.0
COC(=O)CNC(=O)CSc1nc2sccc2c(=O)n1-c1ccccc1	10.2	5.9	14.9	0.2	0.2	·	·
CC(C(=O)Nc1ccc2c(c1)OCCO2)c1ccc([N+](=O)[O-])cc1 (configuration not stated)	2.5	2.0	-4.0	6.1	-0.1	·	·
Cc1ccc2nc(N(CCN(C)C)C(=O)c3ccc4c(c3)OCCO4)sc2c1	3.4	-0.3	15.0	0.8	-0.7	·	·
COc1ccc(-c2nc(-c3cccs3)c(-c3cccs3)[nH]2)cc1O	26.3	73.9*	52.3*	·	-3.0	33.9*	71.3*
Oc1ccc(Br)cc1/C=N/n1c(-c2ccccc2)n[nH]c1=S	21.8	56.8*	46.4*	-10.0	-0.4	41.3*	59.0*
O=C(NNC(=O)c1ccccc1F)c1ccc(NS(=O)(=O)c2ccc(F)cc2)cc1	4.3	10.8	6.9	7.3	3.3	·	·
CCn1c(C)nc2cc(-c3nc4n(n3)Cc3ccccc3-4)ccc21	54.3*	64.9*	60.4*	55.0	0.4	51.0*	68.1*	TIM10 conf=49.3*
CC(C)Oc1ccc(/C=N/NC(=O)c2nnn(-c3nonc3N)c2CN(C)c2ccccc2)cc1	14.5	21.5	14.9	3.5	3.7	·	·
COc1cc(Cl)c(C)cc1NCC(=O)Nc1cccc(S(=O)(=O)N2CCCC2)c1	8.6	18.5	12.8	-3.7	4.9	·	·
CCOc1ccc(Cc2nnc(SCC(=O)Nc3c(C)cccc3C)[nH]c2=O)cc1	-3.1	19.8	11.6	0.4	1.5	·	·
Cc1ccc(C(=O)/C=C/c2cn(CN3CCN(C)CC3)c3ccccc23)cc1	59.8*	56.4*	52.1*	-11.2	-0.7	37.8*	-93.2	TIM10 conf=55.2*
CSc1ccccc1OCc1cc(C(=O)N2CCc3[nH]cnc3C2c2ccccn2)no1 (configuration not stated)	-2.3	15.0	15.3	-4.4	0.7	·	·
CC(C)(C)OC(=O)N/N=C\c1ccc([N+](=O)[O-])s1	58.1*	78.0*	75.5*	17.2	-1.6	49.5*	63.9*	TIM10 conf=70.7*
Cc1ccc(OCc2cc(C(=O)NCc3cnn(-c4cccc(F)c4)c3)no2)cn1	21.6	62.1*	43.7*	-14.8	-0.7	-7.8	59.7*
CCN1CCCC1CN(Cc1cc2ccc(C)cc2[nH]c1=O)C(=S)Nc1ccc(OC)cc1 (configuration not stated)	-8.7	5.4	-1.4	0.1	3.3	·	·
CCN(CC)/C(=N\S(=O)(=O)c1ccccc1C)c1ccccc1	21.5	25.2	26.6	22.7	-0.9	·	·
Cc1[nH]c(=O)[nH]c(=O)c1S(=O)(=O)Nc1ccc(Br)cc1F	-6.5	-4.4	6.3	1.4	-2.4	·	·
N#CCC(=O)Nc1ccc(C(=O)NCc2cccc(Cl)c2)cc1	-10.8	4.6	12.5	-11.2	4.3	·	·
CCCCCCNS(=O)(=O)c1ccc(Cl)s1	-0.8	56.2*	43.2*	·	-0.4	26.4	46.8*
O=[N+]([O-])c1cc(/C=N\Nc2nc(-c3ccccc3)cs2)ccc1O	23.8	3.1	14.8	-21.7	-0.6	·	·
SMILES	TIM10 inh	tim23-1 inh	tim10-1 inh	PfHsp90 yeast 2	V-ATPase pH	tim10-1 confirm	tim23-1 confirm	others
O=Cc1ccc(OCc2cccc(C(F)(F)F)c2)cc1O	13.9	57.5*	44.7*	-25.6	-2.0	48.2*	41.7*
COc1cccc(NC(=O)c2cc3ccccc3cc2OC)c1	-12.8	24.4	-57.9	-19.1	-2.3	·	·
O=C(/C=C/c1cccc(Cl)c1)Nc1ncccn1	0.0	20.3	11.2	4.2	-0.1	·	·
O=S(=O)(c1ccccc1)c1nc(-c2ccc(Cl)cc2)oc1NCCCN1CCOCC1	8.5	27.3	31.1	-9.4	1.4	·	·
CS(=O)c1nc(-c2ccc(Br)cc2)cc(-c2ccccc2)c1C#N (configuration not stated)	20.2	67.6*	40.8*	0.4	-0.7	45.6*	59.7*
Cn1c(/C=C/c2cccc(Br)c2)nc2ccccc2c1=O	21.9	63.2*	57.2*	-10.6	3.9	55.4*	58.6*
CC(C)CN(C(=O)COC(=O)c1c2c(nc3ccccc13)CCC2)c1c(N)n(Cc2ccccc2)c(=O)[nH]c1=O	6.8	5.7	-1.8	-12.7	-3.2	·	·
COc1ccc(NC(=O)/C=C/c2cccc(C(F)(F)F)c2)cn1	-4.7	31.3	8.6	-17.7	8.7	·	·
Cc1cc(C)c(S(=O)(=O)c2ccccc2)c(OC(=O)c2ccc(Cl)cc2Cl)n1	52.1*	73.6*	46.4*	18.9	-0.7	41.5*	76.2*	TIM10 conf=-8.2
CC(C)NC(=O)CSc1nnc(-c2ccc3ncccc3c2)n1C	5.7	-1.3	-7.7	-5.3	-2.1	·	·
C=CCc1ccc(OCC(O)CO)c(OC)c1 (configuration not stated)	3.0	8.3	8.0	-24.8	-1.1	·	·
S=C(Nc1ccccc1)N1CCn2c1nc1ccccc12	42.1*	66.3*	55.5*	1.2	-2.3	33.1*	54.7*	TIM10 conf=44.0*
Cc1nc(N2CCN(c3ccccc3O)CC2)c2c(-c3ccccc3)csc2n1	33.5	50.6*	42.3*	-40.0	-1.5	31.5*	48.2*
Cc1noc(C)c1C(=O)Nc1nc2ccc(Cl)cc2s1	32.5	62.4*	50.0*	29.1	-1.0	31.9*	47.3*
CCOC(=O)CCC(=O)Nc1ccc(S(=O)(=O)Nc2cc(OC)nc(OC)n2)cc1	3.8	3.2	-8.2	-0.9	-3.5	·	·
Cc1ccc(C(=O)Nc2ccc(S(=O)(=O)Nc3cnc4ccccc4n3)cc2)cc1	8.9	0.1	-4.5	-21.9	-3.0	·	·
CCCCCCCCCCCCCCCC[n+]1cccc(C(=O)N(CC)CC)c1	24.6	60.0*	96.1*	106.9*	3.5	94.3*	78.7*
COc1ccc(CCNC/C=C/c2ccccc2)cc1	·	·	·	-12.8	2.6	·	·
N/C(=N\OC(=O)Nc1ccccc1)c1ncc(C(F)(F)F)cc1Cl	25.0	44.7	25.7	-3.7	2.1	·	·
COc1cc(OC)cc(-c2nc3ccccc3c(=O)o2)c1	0.7	2.0	6.4	1.2	-0.2	·	·
Cc1ccc(-c2cc(C(=O)N3N=C(C(F)F)CC3(O)C(F)F)c3ccccc3n2)cc1C (configuration not stated)	27.2	51.7*	50.1*	112.5*	2.8	16.6	5.3
N/C(=N\OC(=O)c1cccs1)c1ccc(Cl)cc1	83.7*	81.7*	69.3*	·	-0.4	52.8*	91.1*	TIM10 conf=84.4*
